An excerpt weighted towards active compounds, which were near 19% of everything screened.
IL-1B inflam inh: qHTS for Inhibitors of Inflammasome Signaling: IL-1-beta AlphaLISA Primary Screen; activity change, % at 57.5 µM; THP-1 LPS/ATP IL-1B secretion, AlphaLISA, 16 h; stronger effect = lower value; actives 4.7% (n = 360,000); in the data active means activity change below about -50%; inconclusive means mostly about -30% to -49%; further: on the % scale 0 is the no-effect control and ±100 the full control effect
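THP-1 cells pretreated 1 hr with compounds (up to 57.5 uM final), then stimulated with LPS (250 ng/mL final) plus ATP (1.25 mM final); secreted IL-1B measured by AlphaLISA after 16 hr, decreased signal indicating inhibition.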
ASM inhibitor: Inhibitors of Secretory Acid Sphingomyelinase (S-ASM): qHTS | placental ASM, HMU-PC fluorogenic substrate, 60 min | Potency, µM (series often up to 57.5 µM), without a hit: at the highest dose activity change, negative = inhibition, actives largely listed as inhibitors | Sphingomyelin phosphodiesterase (Homo sapiens), P17405 | AID 504937, 2011 | actives 0.006% (n = 340,000); further: potency means the concentration at half of the fitted maximal effect
Target sequence (P17405 47-631 limits assumed): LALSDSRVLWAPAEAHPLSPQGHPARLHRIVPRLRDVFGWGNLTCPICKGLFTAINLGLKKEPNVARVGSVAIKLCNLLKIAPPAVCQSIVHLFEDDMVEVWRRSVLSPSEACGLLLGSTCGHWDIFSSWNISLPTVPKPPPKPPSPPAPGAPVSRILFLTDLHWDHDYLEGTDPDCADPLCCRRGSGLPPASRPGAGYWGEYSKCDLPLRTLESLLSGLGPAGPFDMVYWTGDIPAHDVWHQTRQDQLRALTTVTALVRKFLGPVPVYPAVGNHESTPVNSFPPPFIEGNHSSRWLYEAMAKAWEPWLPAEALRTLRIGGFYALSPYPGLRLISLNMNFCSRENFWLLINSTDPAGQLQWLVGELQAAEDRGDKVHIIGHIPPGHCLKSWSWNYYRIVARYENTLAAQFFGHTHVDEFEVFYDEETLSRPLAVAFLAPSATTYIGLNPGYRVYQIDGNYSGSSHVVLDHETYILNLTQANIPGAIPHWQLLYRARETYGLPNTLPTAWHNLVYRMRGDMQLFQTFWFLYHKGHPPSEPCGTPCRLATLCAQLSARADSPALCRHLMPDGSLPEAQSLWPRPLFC
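Steps: dispense placental human ASM, pin compound, wait 10 min at room temperature, add HMU-PC0 substrate at 9 uM final, incubate 60 min at 37 °C, add stop solution raising pH to 10, read fluorescence.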
TGFb inhibitor: qHTS for Inhibitors of TGF-b; HepG2 CAGA-GFP TGF-b/SMAD3 reporter, GFP fluorescence, 18 h; TGF-beta stimulated, 500 pg/mL final; Potency, µM (titrated, usually from 46.1 µM), for inactives: at the top dose activity, negative = inhibition, hits mostly inhibitors; actives 1.2% (n = 410,000); further: potency means the concentration at half of the fitted maximal effect; on the % scale 0 is the no-effect control and ±100 the full control effect; nearly all actives have a fitted effect of over 65% in size
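Read-out: total well GFP (ex488/em500-530) summed from mean per-cell fluorescence. Cells: HEPG2 CAGA-GFP, 1% FBS DMEM, 18 h at 37 degrees C with 500 pg/mL final TGF-beta. Unstimulated wells served as the full-inhibition control; stimulated DMSO wells = 0%.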
DT40 TDP1 no CPT: qHTS for Inhibitors of human tyrosyl-DNA phosphodiesterase 1 (TDP1): qHTS in cells in absence of CPT. DT40 Tdp1-/- hTDP1 cells, no CPT, ATP luminescence, 48 h. Potency, µM (titrated, usually from 46.2 µM), without a hit: top-dose activity change, negative = growth inhibition, most hits filed as inhibitors. actives 15% (n = 420,000); further: potency means the concentration at half of the fitted maximal effect; on the % scale 0 is the no-effect control and ±100 the full control effect; nearly all actives have a fitted effect of over 55% in size
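Stably hTDP1-transfected Tdp1-null chicken DT40 cells were treated with library compounds minus camptothecin and grown for at least 48 hr at 37 °C, after which cellular ATP was quantified by luminescence.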
TDP1 cell CPT: qHTS for Inhibitors of human tyrosyl-DNA phosphodiesterase 1 (TDP1): qHTS in cells in presence of CPT. chicken DT40 Tdp1-/-;hTDP1 cells + 20 nM CPT, ATP luminescence, 48 h. actives 12% (n = 420,000). Potency, µM (top dose mostly 46.2 µM), without a hit: top-dose activity change, negative = growth inhibition, usual class: inhibitors. AID 686979, 2013; further: potency means the concentration at half of the fitted maximal effect; on the % scale 0 is the no-effect control and ±100 the full control effect; nearly all actives have a fitted effect of over 55% in size
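Chicken DT40 Tdp1-/- cells stably complemented with human TDP1 were seeded at 400 cells/well in medium containing 20 nM camptothecin, exposed to pin-transferred compounds, and grown at 37 °C for at least 48 hr. Viability was read as ATP luminescence.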
HepG2 tox: qHTS for Inhibitors of TGF-b: Cytotox Counterscreen. HepG2 CAGA-GFP viability, ATP luminescence, 18 h. Potency, µM (titrated, usually from 46.1 µM), inactives show top-dose activity change, negative = cytotoxicity, most hits filed as cytotoxic. actives 0.76% (n = 410,000). AID 588856, 2011; further: potency means the concentration at half of the fitted maximal effect
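HepG2 CAGA-GFP cells (1000/well, DMEM with 1% FBS) received compound, then TGF-beta at 500 pg/mL final, and were incubated 18 hours at 37 degrees C. Viability was read by CellTiter-Glo luminescence. Media-only wells were set as complete cell-killing and DMSO as no toxicity.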
* marks the source's active call; other numbers are inactive results; i = inactive; ? = inconclusive; . = no result given; ! = not active in a repeat. Unless noted, the call rests on the fitted dose curve; in most records, active means well fitted curve in the direction sought with a large enough effect; inconclusive means small, poorly fitted or top-dose-only effect, or another doubt; inactive means no such curve, though single readings can be large; an effect the other way counts as inactive or inconclusive.

SMILES | IL-1B inflam inh | ASM inhibitor | TGFb inhibitor | DT40 TDP1 no CPT | TDP1 cell CPT | HepG2 tox
CCC1Nc2ncnc(N3CCN(c4ccccn4)CC3)c2N(Cc2ccc(Cl)cc2)C1=O (configuration not stated) | -59* | 12% | -14% | ? | ? | -1%
COc1ccc(NS(=O)(=O)c2cccc(NC(=O)c3ccccn3)c2)cc1 | -6 | -5% | ? | ? | 21µM* | -87%
CC(C)N(C(=O)CSc1nc2ccccc2n1Cc1ccc(F)cc1)C(C)C | -62* | -3% | ? | ? | 23µM* | -36%
CC(=O)c1cccc(NC(=O)c2sc(Cl)nc2C)c1 | -54* | -1% | 17% | -10% | -2% | 38%
CCCc1cc(=O)[nH]c(SCCc2ccccc2)n1 | -2 | -1% | 1% | -25% | -12% | -20%
Cn1c(=O)c2c(ncn2CC(=O)N2CCN(S(=O)(=O)c3ccccc3)CC2)n(C)c1=O | 0 | 6% | -38% | -20% | -16% | -4%
Cc1csc(N2CCCC2c2nc3cc(Cl)c(N4CCCCC4)cc3n2CCOCCO)n1 (configuration not stated) | ? | 7% | -14% | 6% | ? | -26%
COc1ccc(-c2csc(N3CCN(C(=O)c4ccco4)CC3)n2)cc1 | ? | -12% | -9% | ? | ? | -40%
COc1ccccc1CCC(=O)Nc1ccc2c(c1)c(=O)n(C)n2Cc1cccc(C(F)(F)F)c1 | -12 | . | -4% | ? | 23µM* | -20%
COc1ccc(OC)c(CCNC(=O)c2ccc3[nH]c(C)c(C)c3c2)c1 | . | . | 0% | 21µM* | ? | -25%
Cc1ccc(S(=O)(=O)Nc2cccc(CP(=O)(c3ccccc3)c3ccccc3)c2)cc1 | -24 | -2% | 13% | -22% | -6% | 2%
COc1ccc(/C=C/C(=O)c2c(C)cc(C)[nH]c2=O)c2ccccc12 | -99* | -3% | 18µM* | ? | ? | 13µM*
Cc1cc(C)nc(-n2nc(C)cc2NC(=O)c2ccc(S(=O)(=O)N3CCOCC3)cc2)n1 | 11 | -2% | -2% | -24% | -30% | -3%
CCOC(=O)C1CCCN(Cc2c(C(=O)N3CCOCC3)nc3ccccn23)C1 (configuration not stated) | -68* | 4% | 2% | -8% | 1% | 1%
CCOC(=O)c1ccccc1NC(=O)c1cc2c(s1)-c1c(C)cccc1OC2 | . | . | -6% | -9% | 10% | 5%
CCOc1cc(-c2nnc(-c3ccco3)o2)cc(OCC)c1OCC | -15 | -2% | 3% | 12µM* | 18µM* | -2%
COc1ccc(NC(=O)CSc2ncc(-c3ccc(Cl)cc3)[nH]2)cc1OC | . | . | -3% | 15µM* | ? | -31%
CN(C)c1ncnc2c1ncn2[C@H]1CN(Cc2ccc(Cl)cc2)C[C@@H](CO)O1 | 23 | . | 25% | -19% | ? | 4%
Cc1cccc(CS(=O)(=O)CC2Nc3ccc(C(=O)NCc4ccccc4)cc3NC2=O)c1 (configuration not stated) | . | . | ? | 6.5µM* | 12µM* | -34%
Cc1ccc(NCC(=O)N/N=C/c2cc3ccccc3nc2Cl)cc1 | -21 | -5% | ? | 29µM* | 23µM* | -42%
O=C(Nc1cccc(C(F)(F)F)c1)C1Cc2c(-c3cccc(F)c3)ccnc2O1 (configuration not stated) | 0 | . | ? | ? | ? | -19%
N#Cc1ccsc1NC(=O)CCc1ccccc1 | 53 | -1% | -1% | 21µM* | ? | 4%
CCCNC(=O)C1(C)CCN(C(=O)Cc2ccc3ccccc3c2)C1 (configuration not stated) | 0 | . | 3% | ? | ? | -16%
Cc1ccc(C)c(NC(=O)c2sc(Cl)nc2-c2ccccc2)c1 | 8 | -8% | -10% | ? | ? | -6%
COc1ccc(-c2cn3c(n2)sc2cc(C(=O)NCC(C)c4ccccc4)ccc23)cc1 (configuration not stated) | . | . | -29% | 5.8µM* | ? | -31%
SMILES | IL-1B inflam inh | ASM inhibitor | TGFb inhibitor | DT40 TDP1 no CPT | TDP1 cell CPT | HepG2 tox
CCCN1CCN(CCCNC(=O)c2cc3c(s2)-c2c(C)cccc2OC3)CC1 | -14 | i | ? | 26µM* | 23µM* | 11µM*!
C=C1CC2C3CCC4=CC(=O)C=C[C@]4(C)[C@@]3(F)[C@@H](O)C[C@]2(C)[C@@]1(O)C(=O)COC(C)=O (some centres not stated) | . | . | . | -18% | -1% | .
CCn1c(CSc2nc(C)cc(C)n2)nnc1SCC(=O)Nc1nc(-c2ccccc2)cs1 | 32 | -2% | -5% | ? | 21µM* | 6%
Cc1cc(NC(=O)c2ccc3[nH]c(C)c(C)c3c2)ccn1 | -58* | -1% | 0% | 26µM* | 21µM* | -13%
O=C(O)c1cccc(S(=O)(=O)N2CCc3ccccc3C2)c1 | 22 | -2% | -3% | -3% | -2% | -3%
O=C(c1cccc(Br)c1)c1cn(-c2ccccc2)nc1C(=O)c1ccccc1 | -26 | -2% | -1% | 16µM* | 18µM* | -27%
CCOC(=O)C1CCN(Cc2cnc(NC(=O)OC)s2)CC1 | 18 | 2% | 27% | 8% | -8% | -5%
CSc1ncnc2c1ncn2CCCNc1ccc(C)c(C)c1 | 23 | . | -3% | 21µM* | ? | -12%
COCCC(=O)N1CCC(Oc2ccc(C(=O)N3CCCCCCC3)cc2)CC1 | 44 | 4% | 1% | ? | ? | -13%
COc1ccc(S(=O)(=O)Nc2cccc3c2O[C@H](CN(C)C(=O)Nc2c(C)noc2C)[C@@H](C)CN([C@H](C)CO)C3=O)cc1 | 11 | 1% | 2% | -3% | 3% | -3%
COc1ccc(CN(C)Cc2cc(=O)oc3cc(C)c(C(C)C)cc23)cc1OC | -58* | -2% | ? | ? | ? | -7%
CCNc1nc(C#N)nc(N2CCCCC2)n1 | . | . | -1% | ? | ? | -26%
CC(CC(=O)OCC(=O)NCc1ccc(Cl)cc1)c1ccccc1 (configuration not stated) | 28 | -2% | 5% | -1% | 3% | 3%
O=C(NCc1ccc(F)cc1)c1ccc(CS(=O)(=O)c2ccc(Br)cc2)o1 | ? | -7% | ? | 10µM* | ? | -2%

Compound activity from PubChem BioAssay.
